Measurements from the antibiotic and cytotoxicity screens of Wong et al. (2023).
Out of some 39,000 compounds screened, about 500 (1.3%) were called active. Shown is part of a subset that was picked to be rich in actives.

What follows are compounds tested on S. aureus RN4220 (assay: growth inhibition call (relative growth <= 0.2)). Settings: 50 µM.
`C[C@H]1CC/C=C\[C@H]2O[C@@]34C=CCN(c5ccc6ccccc6c5)C(=O)[C@H]3N(CCCO)C(=O)[C@@H]4[C@@H]2C(=O)O1` was tested, and the growth inhibition call was “inactive”. With `Cc1cc(C)c(S(N)(=O)=O)cc1S(N)(=O)=O` the growth inhibition call was “inactive”. `C[C@@H]1CCCCO[C@@H](CN(C)C(=O)Nc2ccccc2)[C@@H](C)CN([C@@H](C)CO)C(=O)c2cc(NC(=O)Nc3ccc(C(F)(F)F)cc3)ccc2O1` was tested, and the growth inhibition call was “inactive”. With `C[C@H]1CCCCO[C@H](CN(C)C(=O)CCCN(C)C)[C@@H](C)CN([C@@H](C)CO)C(=O)c2cc(NC(=O)Nc3ccc(C(F)(F)F)cc3)ccc2O1` the growth inhibition call was “inactive”. With `CC1=C(C(=O)O)N2C(=O)C(NC(=O)C(N)C3=CCC=CC3)C2SC1` (stereo not given) the growth inhibition call was “inactive”. For `O=C(CN1CCNCC1)c1ccc(F)cc1`, the growth inhibition call was “inactive”. `O=c1[nH]c(=O)c2cc(Br)ccc2[nH]1` was tested, and the growth inhibition call was “inactive”. `COc1ccc(NC(=O)Nc2ccc3c(c2)C(=O)N([C@@H](C)CO)C[C@@H](C)[C@H](CN(C)Cc2ccc(C(=O)O)cc2)OCCCC[C@H](C)O3)cc1` was tested, and the growth inhibition call was “inactive”. For `C[C@@H]1CN([C@@H](C)CO)C(=O)c2cc(NC(=O)Nc3ccc(F)cc3)ccc2O[C@@H](C)CCCCO[C@@H]1CN(C)C(=O)NC1CCCCC1`, the growth inhibition call was “inactive”. With `CCC(=O)Nc1ccc(Cl)cc1` the growth inhibition call was “inactive”. For `COCC#Cc1ccc2c(c1)O[C@@H](CN(C)C(=O)c1ccccc1)[C@@H](C)CN([C@@H](C)CO)S2(=O)=O`, the growth inhibition call was “inactive”. In the case of `O=C(C[C@H]1CC=CCCC(=O)OCCNC1=O)NCCO`, the growth inhibition call is reported as “inactive”. In the case of `CO[C@H]1O[C@H](COC(=O)NCCCCCC(=O)NO)[C@@H](OC(=O)Nc2ccccc2)[C@@H]2OC(=O)[C@H](Cc3cccc(Br)c3)C/C=C/C[C@@H](Cc3cccc(Br)c3)C(=O)O[C@@H]12`, the growth inhibition call is reported as “inactive”. `COc1cccc(-c2cn(CC[C@H]3CC[C@H](NC(=O)CN(C)C)[C@@H](CO)O3)nn2)c1` was tested, and the growth inhibition call was “inactive”. `O=C1OC(c2ccc(O)cc2)(c2ccc(O)cc2)c2ccccc21` was tested, and the growth inhibition call was “inactive”. For `Cc1noc(C)c1S(=O)(=O)Nc1ccc2c(c1)C(=O)N([C@H](C)CO)C[C@H](C)[C@H](CN(C)Cc1ccccc1)OCCCC[C@@H](C)O2`, the growth inhibition call was “inactive”. With `C[C@@H]1CN([C@H](C)CO)C(=O)c2cc(C#Cc3ccccc3F)cnc2O[C@H]1CN(C)S(=O)(=O)c1ccccc1` the growth inhibition call was “inactive”. In the case of `C[C@H](CO)N1C[C@H](C)[C@H](CN(C)C(=O)Nc2ccc(C(F)(F)F)cc2)Oc2ccc(NC(=O)Cn3cnnn3)cc2CC1=O`, the growth inhibition call is reported as “inactive”. For `C[C@H]1CN([C@@H](C)CO)C(=O)CCCn2nncc2CO[C@@H]1CN(C)S(=O)(=O)c1ccc(Oc2ccccc2)cc1`, the growth inhibition call was “inactive”. For `CC(C)NC(=O)NCC[C@H]1CC[C@H](NC(=O)CN(C)C)[C@@H](CO)O1`, the growth inhibition call was “inactive”. In the case of `COc1ccc(S(=O)(=O)Nc2cccc3c2O[C@@H](CN(C)C(=O)NC(C)C)[C@@H](C)CN([C@@H](C)CO)C3=O)cc1`, the growth inhibition call is reported as “inactive”. For `COc1cc2nc(N3CCCN(Cc4ccccc4)CC3)nc(NC3CCN(Cc4ccccc4)CC3)c2cc1OC`, the growth inhibition call was “inactive”. `Cn1c(=O)sn(-c2ccccc2)c1=O` was tested, and the growth inhibition call was “inactive”. With `CCNC(=O)C[C@@H]1CC[C@H](NC(=O)C2CCOCC2)[C@@H](CO)O1` the growth inhibition call was “inactive”. For `Cc1noc(C)c1NC(=O)Nc1ccc2c(c1)CC(=O)N([C@H](C)CO)C[C@H](C)[C@H](CN(C)C(=O)Nc1ccc(C(F)(F)F)cc1)O2`, the growth inhibition call was “inactive”. For `Cc1noc(C)c1NC(=O)N(C)C[C@H]1Oc2ccc(NS(=O)(=O)c3c(C)noc3C)cc2CC(=O)N([C@H](C)CO)C[C@H]1C`, the growth inhibition call was “inactive”. In the case of `CC(=O)OC[C@H]1O[C@H](n2ccc(=O)[nH]c2=O)[C@@H](OC(C)=O)[C@@H]1OC(C)=O`, the growth inhibition call is reported as “inactive”. `O=C(C[C@H]1CC[C@H]2[C@@H](COC[C@@H](O)CN2C(=O)Nc2ccc(Cl)c(Cl)c2)O1)NCc1ccc(Cl)c(Cl)c1` was tested, and the growth inhibition call was “inactive”. `Cc1csc2c(Cl)ncnc12` was tested, and the growth inhibition call was “inactive”. `O=C(C[C@H]1CC[C@H]2[C@@H](COC[C@H](O)CN2C(=O)Nc2ccc(C(F)(F)F)cc2)O1)NCc1ccncn1` was tested, and the growth inhibition call was “inactive”. In the case of `Cn1cnc(CCNC(=O)C[C@@H]2CC[C@H]3[C@@H](COC[C@@H](O)CN3C(=O)Nc3ccc(C(F)(F)F)cc3)O2)c1`, the growth inhibition call is reported as “active”. With `CC1CCC2(C)C(C=O)=CCCC2C1(C)CC1OC(O)C(=O)C12CO2` (stereo not given) the growth inhibition call was “active”. `C[C@@H]1CN([C@H](C)CO)C(=O)c2cc(NC(=O)CCCN(C)C)ccc2O[C@H]1CN(C)C(=O)Nc1ccccc1` was tested, and the growth inhibition call was “inactive”. `CON=C(C(=O)NC1C(=O)N2C(C(=O)OC(C)OC(C)=O)=C(COC(N)=O)CSC12)c1ccco1` (stereo not given) was tested, and the growth inhibition call was “inactive”. With `Cc1ccc(S(=O)(=O)N(C)C[C@H]2Oc3c(NS(=O)(=O)c4cn(C)cn4)cccc3C(=O)N([C@@H](C)CO)C[C@H]2C)cc1` the growth inhibition call was “inactive”. For `C[C@@H]1CN([C@H](C)CO)S(=O)(=O)c2ccc(C#CC3(O)CCCC3)cc2O[C@H]1CN(C)C(=O)Cc1cccnc1`, the growth inhibition call was “inactive”. With `Brc1ccc2nc(N3CCCN(Cc4ccccc4)CC3)nc(NC3CCN(Cc4ccccc4)CC3)c2c1` the growth inhibition call was “active”. With `C[C@@H]1CN([C@@H](C)CO)C(=O)c2ccccc2-c2ccccc2CO[C@@H]1CN(C)Cc1ccccc1C(F)(F)F` the growth inhibition call was “inactive”. For `COc1ccc(S(=O)(=O)Nc2ccc3c(c2)C(=O)N([C@H](C)CO)C[C@@H](C)[C@@H](CN(C)Cc2ccccc2)OCCCC[C@@H](C)O3)cc1`, the growth inhibition call was “inactive”. For `Cc1ccc(S(=O)(=O)Nc2ccc3c(c2)C(=O)N([C@@H](C)CO)C[C@H](C)[C@@H](CN(C)Cc2ccc(C(F)(F)F)cc2)OCCCC[C@H](C)O3)cc1`, the growth inhibition call was “inactive”. With `COc1ccc(CN(C)C[C@@H]2Oc3ccc(NC(=O)Nc4ccc(C(F)(F)F)cc4)cc3C(=O)N([C@@H](C)CO)C[C@@H]2C)cc1` the growth inhibition call was “inactive”. `NCC1OC(OC2C(CO)OC(OC3C(O)C(N)CC(N)C3OC3OC(CN)C(O)C(O)C3N)C2O)C(N)C(O)C1O.O=S(=O)(O)O.O=S(=O)(O)O.O=S(=O)(O)O` (stereo not given) was tested, and the growth inhibition call was “inactive”. `COc1cc(OC)c(C(C)=O)c(O)c1C` was tested, and the growth inhibition call was “inactive”. `C[C@@H]1CN([C@@H](C)CO)C(=O)c2c(c3ccccc3n2C)-c2ccccc2CO[C@H]1CN(C)Cc1ccc(C(=O)O)cc1` was tested, and the growth inhibition call was “inactive”. For `C[C@@H]1CN([C@@H](C)CO)C(=O)c2cccc(NC(=O)Nc3ccc(C(F)(F)F)cc3)c2O[C@H]1CN(C)C(=O)Nc1ccc2c(c1)OCO2`, the growth inhibition call was “inactive”. With `CC(=O)O[C@H]1C[C@@]2(C)[C@@H](C[C@@H](O)[C@H]3[C@@]4(C)CC[C@@H](O)[C@@H](C)[C@H]4CC[C@@]32C)C1=C(CCC=C(C)C)C(=O)O` the growth inhibition call was “active”. In the case of `COc1cccc2c1C(=O)c1c(O)c3c(c(O)c1C2=O)C[C@@](O)(C(=O)CO)C[C@@H]3O[C@H]1C[C@H](N)[C@@H](O)[C@H](C)O1`, the growth inhibition call is reported as “active”. `O=C(C[C@@H]1CC[C@@H]2[C@H](COC[C@H](O)CN2S(=O)(=O)c2ccc(Cl)cc2)O1)NCC1CCCCC1` was tested, and the growth inhibition call was “inactive”. With `Cc1noc(C)c1S(=O)(=O)N(C)C[C@H]1OCCCC[C@@H](C)Oc2ccc(NS(C)(=O)=O)cc2C(=O)N([C@@H](C)CO)C[C@H]1C` the growth inhibition call was “inactive”. In the case of `CC(C)CC#Cc1ccc2c(c1)O[C@H](CN(C)S(=O)(=O)c1ccc(F)cc1)[C@H](C)CN([C@H](C)CO)S2(=O)=O`, the growth inhibition call is reported as “inactive”. For `CC(C)c1ccccc1Cc1cc(C(=O)Nc2ccc(S(=O)(=O)c3ccccc3C(C)(C)C)cc2)c(O)c(O)c1O`, the growth inhibition call was “inactive”. With `CCC1OC(=O)C(C)C(OC2CC(C)(OC)C(O)C(C)O2)C(C)C(OC2OC(C)CC(N(C)C)C2O)C(C)(OC)CC(C)C(=O)C(C)C(O)C1(C)O` (stereo not given) the growth inhibition call was “active”. In the case of `C[C@H](CO)N1C[C@H](C)[C@@H](CN(C)CC2CCCCC2)Oc2ccc(NC(=O)Cn3cnnn3)cc2C1=O`, the growth inhibition call is reported as “inactive”. In the case of `COc1cccc2c1C(=O)c1c(O)c3c(c(O)c1C2=O)C[C@](O)(C(=O)CO)C[C@H]3O[C@H]1C[C@@H](N)[C@@H](O)[C@@H](C)O1`, the growth inhibition call is reported as “active”. With `COc1ccc(NC(=O)Nc2cccc3c2O[C@H](CN(C)Cc2ccc(-c4ccccc4)cc2)[C@H](C)CN([C@H](C)CO)C3=O)cc1` the growth inhibition call was “inactive”. For `Cc1ccc(S(=O)(=O)N(C)C[C@@H]2Oc3ncc(C#CCC(C)C)cc3C(=O)N([C@@H](C)CO)C[C@H]2C)cc1`, the growth inhibition call was “inactive”. `Cc1cc(CN)cc(C)c1NC(=O)c1ccc(-c2cc(Cl)ccc2Cl)o1` was tested, and the growth inhibition call was “active”. With `C=CCOC(=O)[C@H]1[C@@H]2C(=O)O[C@@H](c3ccccc3)[C@@H](c3ccccc3)N2[C@@H](c2ccc(OCCOC(=O)[C@@H]3C[C@@H]4C(=O)N[C@@H](CC(C)C)C(=O)N4[C@@H]3c3ccc(O)cc3)cc2)[C@]12C(=O)Nc1ccccc12` the growth inhibition call was “inactive”. With `O=C(O)c1cn(C2CC2)c2cc(N3CCNCC3)c(F)cc2c1=O` the growth inhibition call was “inactive”. With `CCOC(=O)CCC(=O)OC1C(OC2C(C)C(OC3CC(C)(OC)C(O)C(C)O3)C(C)C(=O)OC(CC)C(C)(O)C(O)C(C)C(=O)C(C)CC2(C)O)OC(C)CC1N(C)C` (stereo not given) the growth inhibition call was “active”. With `COc1ccc(NC(=O)N(C)C[C@H]2OCCCC[C@H](C)Oc3ccc(NS(=O)(=O)c4ccc(F)cc4)cc3C(=O)N([C@@H](C)CO)C[C@H]2C)cc1` the growth inhibition call was “inactive”. `CC(=CC(=O)OCCCCCCCCC(=O)O)CC1OCC(CC2OC2C(C)C(C)O)C(O)C1O` (stereo not given) was tested, and the growth inhibition call was “active”. In the case of `C=CCc1ccc(O)c(OC)c1`, the growth inhibition call is reported as “active”. With `Cc1cn([C@@H]2C[C@@H](O)[C@H](CO)O2)c(=O)[nH]c1=O` the growth inhibition call was “inactive”. In the case of `C[C@@H]1CN([C@@H](C)CO)C(=O)CCCn2nncc2CO[C@H]1CN(C)C(=O)Nc1ccc(C(C)(C)C)cc1`, the growth inhibition call is reported as “inactive”.
